High-throughput results: PubChem, National Center for Advancing Translational Sciences (NCATS)
CHX counter = affects cycloheximide protein synthesis inhibition readout, counter-screen; 300,000 compounds, 12% hits; max response, %; cell reporter, cycloheximide protein synthesis inhibition counterscreen; in the data active means max response mostly above about 13%, no sharp cut-off; inactive means mostly below about 14%; further: read at 38.3 µM for the half of the compounds with a filed dose; 0% is about no effect
Pf growth 96h = P. falciparum growth inhibition at 96 hour, primary screen for plastid delayed-death inhibitors; P. falciparum luciferase reporter growth, 96 h; Potency, µM (doses to about 28.7 µM), without a hit: top-dose activity change, negative = inhibition, hits mostly inhibitors; 320,000 compounds, 6.9% hits; AID 504834; active means well fitted inhibition curve with a large enough effect; inconclusive means small, poorly fitted or top-dose-only effect, or another doubt; inactive means no such curve, though single readings can be large or run the other way; further: potency means the concentration at half of the fitted maximal effect; on the % scale 0 is the no-effect control and ±100 the full control effect
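Compounds incubated with erythrocytes infected by luciferase-expressing P. falciparum (2% hematocrit, 0.05% parasitemia final) for 96 hours, 37 C in 5% CO2. Growth inhibition scored as decreased luciferase luminescence.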
Pf growth 48h = P. falciparum growth inhibition at 48 hours (one generation). P. falciparum luciferase growth in erythrocytes, 48 h. Potency, µM (series often up to 28.7 µM), without a hit: at the top dose activity change, negative = inhibition, most hits filed as inhibitors. 310,000 compounds, 5.9% hits. AID 504832; active means well fitted inhibition curve with a large enough effect; inconclusive means small, poorly fitted or top-dose-only effect, or another doubt; inactive means no such curve, though single readings can be large or run the other way; further: potency means the concentration at half of the fitted maximal effect; on the % scale 0 is the no-effect control and ±100 the full control effect
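A one-generation exposure of luciferase-tagged malaria parasites in RPMI 1640/Albumax erythrocyte culture, 37 C and 5% CO2. Inhibition is inferred from decreased luminescence after adding detection reagent.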
Shiga toxin inh = blocks Shiga toxin action in Vero cells; 290,000 compounds, 9.2% hits; AID 2315; inhibition, % at 38.7 µM; Vero cells, Shiga toxin protein synthesis inhibition reporter; in the data active means inhibition mostly above about 28%, no sharp cut-off; inactive means mostly below about 43%; further: 0% is about no effect
NS1 inh = inhibitors of influenza NS1 protein function; Potency, µM (series often up to 46.1 µM), for inactives: at the highest dose activity, positive = more growth; 270,000 compounds, 0.4% hits; further: potency means the concentration at half of the fitted maximal effect; actives are rising curves; nearly all actives have a fitted effect of over 50% in size
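Growth recovery, yeast-based: influenza A NS1 expressed in S. cerevisiae causes slow growth, and suppressors are detected by OD600. The parent strain without NS1 is used as positive control.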
SARS PLpro yeast-1 = blocks SARS-CoV papain-like protease in a yeast assay; S. cerevisiae expressing SARS-CoV PLpro, growth rescue; Potency, µM (top dose mostly 32.9 µM), without a hit: at the highest dose activity, positive = growth rescue, hits mostly activators; 330,000 compounds, 0.19% hits; AID 485353; further: potency means the concentration at half of the fitted maximal effect; 0% is about no effect; nearly all actives have a fitted effect of over 55% in size
SARS PLpro yeast-2 = Validates SARS-CoV PLpro inhibitor hits in yeast; 1,000 compounds, 19% hits; calls only; shares compounds with SARS PLpro yeast-1; yeast expressing SARS-CoV PLpro, growth phenotype rescue; call rule not given here
* = called active by the depositor; i = inactive; ? = inconclusive; nt = no result shown; + = active, no number; [ ] = another dose, or the depositor's remark. A selection: hits, their analogues and other compounds. The true share with any hit is near 21%. Unless noted, the call rests on the fitted dose curve.

SMILES | CHX counter | Pf growth 96h | Pf growth 48h | Shiga toxin inh | NS1 inh | SARS PLpro yeast-1 | SARS PLpro yeast-2
O=C(CCl)Nc1ccc(Oc2cnc3ccccc3n2)cc1 | 30.2* | 0.738µM* | 1.65µM* | 46.4 | ? | 10µM* | +
Cc1cc(Cl)ccc1NC(=S)Nc1ccccn1 | 33.4* | 32.1% | 108.1% | 23.1* | -3.2% | 5.01µM* | +
COc1ccc(-c2cn3nc(C)c(C)nc3n2)cc1OC | nt | 268.2% | 129.4% | nt | nt | 1.0% | nt
COC(=O)C1=C(c2ccc(-c3ccccc3)c(F)c2)C[C@@H]2CC[C@H]1N2C(=O)NC1CC1 | nt | 2.94µM* | 4.65µM* | nt | nt | ? | i
Cc1nnsc1C(=O)N/N=C/c1ccc2ccccc2c1O | 0.3 | 3.29µM* | 2.62µM* | 20.1 | 9.4% | 1µM* | i
Cc1ccc(NC(=O)CSc2ncccc2C(=O)Oc2cccc([N+](=O)[O-])c2)cc1Cl | 10.8 | ? | 71.3% | 75.1* | -5.6% | ? | i
COC(=O)c1ccc(NC(=O)c2cccnc2)cc1 | -1.7 | 167.0% | 43.2% | nt | -5.0% | -0.7% | nt
COc1ccc(Cl)cc1-n1c(C)ccc1C | -2.4 | 30.5% | -27.0% | 15.7 | 9.6% | 0.2% | nt
CCOc1ccc(NC(=O)CC2S/C(=N/N=C3CCCCCC3)NC2=O)cc1 (stereo not drawn) | -1.7 | ? | ? | 1.0 | -0.2% | ? | i
Nc1n[nH]c(-c2ccccc2[N+](=O)[O-])n1 | 0.6 | -29.2% | 11.8% | -1.9 | -5.8% | 8.3% | nt
COc1cccc(/C=N/NC(=O)CSc2ccccc2C)c1O | 16.8 | 0.0% | ? | 37.4* | -6.0% | 22.4µM* | +
Cc1ccc(N2CN(Cc3ccco3)CNC2=S)c(C)c1 | -1.1 | ? | ? | 8.7 | 19.6% | ? | ?
Cc1c2ccccc2c(CSC(=N)N)c2ccccc12 | nt | nt | nt | nt | -5.9% | nt | nt
COc1cccc(C(C(=O)NC(C)(C)C)N(CC(C)C)C(=O)CCC(=O)Nc2cc(C)on2)c1OC (stereo not drawn) | -0.9 | 22.7% | ? | -17.4 | 3.2% | 0.2% | nt
COc1ccc2c(c1)c(C(O)CN1CCN(Cc3ccc4c(c3)OCO4)CC1)c(C)n2C (stereo not drawn) | 8.3 | ? | ? | -9.3 | 1.2% | -42.5% | nt
O=C(Nc1ccc(O)c2c(=O)cc(-c3ccccc3Cl)oc12)c1cc(Cl)cc(Cl)c1 | -2.3 | nt | nt | -6.5 | nt | nt | nt
CNC(=S)Nc1cccc(C(=O)O)c1 | -1.0 | -39.2%[5.75 µM] | 14.1% | -5.8 | 7.4% | -0.3% | nt
COc1ccc(OCC(=O)Sc2ccc(C)cc2)cc1 | 8.1 | ? | 13.1% | -0.9 | -50.6% | 2.82µM* | i
Cc1ccc(C(=O)Nc2nc(-c3ccccc3)c(-c3ccccc3)o2)cc1 | -0.5 | ? | -13.2% | 22.7 | -14.5% | 10µM* | +
COc1ccc(/C(C)=N\NS(=O)(=O)c2ccccc2)cc1OC | -0.4 | -0.8% | -7.9% | -11.8 | -0.2% | 3.6% | nt
COC(=O)c1sc(=S)sc1C(=O)OC | -3.2 | ? | -8.2% | -7.4 | -12.1% | 6.31µM* | ?
Cc1cc2cc(CN(C(=O)C3CC3)C3CCCC3)c3nnnn3c2cc1C | -1.8 | nt | nt | -25.8 | -30.9% | -3.4% | nt
COc1cccc(/C=N/NC(=O)c2nc(-c3ccccc3)cc(-c3ccccc3)n2)c1O | 14.9* | 2.3% | 4.5% | 13.3 | ? | 11.2µM* | +
COc1cccc(/C=N/NC(=O)C(C)n2nc(C)c([N+](=O)[O-])c2C)c1O (stereo not drawn) | 34.8* | ? | ? | 30.9 | 10.0% | 11.2µM* | i
Cc1cc(Cl)ccc1OCCCC(=O)Nc1ccc(S(=O)(=O)Nc2ncccn2)cc1 | -2.8 | 112.9% | 13.3% | 5.1 | 11.3% | 2.6% | nt
SMILES | CHX counter | Pf growth 96h | Pf growth 48h | Shiga toxin inh | NS1 inh | SARS PLpro yeast-1 | SARS PLpro yeast-2
COc1ccc(NC(=O)c2cc(Br)ccc2Cl)c([N+](=O)[O-])c1 | 1.4 | 1.1% | -7.4%[5.75 µM] | -1.4 | nt | -0.4% | nt
Cc1ccc(-c2nc3ccccn3c2NC(=O)c2ccco2)cc1 | -2.7 | ? | -8.1% | 9.4 | -6.8% | ? | i
CCCCn1c(N)c(N(CC)C(=O)c2cc(S(=O)(=O)N3CCCCCC3)ccc2OC)c(=O)[nH]c1=O | nt | -8.4% | 0.0% | nt | nt | ? | i
Cc1cc(=O)[nH]c(SCC(=O)Nc2ccc3c(c2)OCCO3)n1 | -1.9 | ? | ? | -14.4 | -0.3% | 0.9% | nt
O=C(NCCCN1CCCC1)Nc1ccccc1[N+](=O)[O-] | -3.1 | 42.8% | 15.8% | -0.8 | 0.0% | 1.7% | nt
Cc1n[nH]c(=S)n1-c1ccccc1 | 4.8 | ? | ? | 1.7 | 3.8% | 1.4% | nt
Cc1ccc(C2/C(=C(\O)c3c(C)nc4ccccn34)C(=O)C(=O)N2CCCN2CCOCC2)o1 (stereo not drawn) | nt | nt | nt | nt | 21.3% | nt | nt
O=C(CN1CCOCC1)NCc1ccccc1 | -2.2 | ? | 9.4% | -11.9 | -5.0% | 6.0% | nt
COc1cccc(/C=N/NC(=O)c2c(C)nc3ccc(Br)cn23)c1O | 12.5 | 0.5% | 11.7µM* | 38.2 | nt | ? | i
O=C(Nc1ccc(Br)cc1)c1cccn1-c1ncc(C(F)(F)F)cc1Cl | 11.6 | ? | ? | 20.7 | -39.7% | ? | i
O=C(O)c1ccccc1C(=O)NC1Cc2ccccc2C1 | -2.0 | 6.7% | 60.9% | 0.6 | 1.4% | 1.5% | nt
CSc1nnc(COc2ccc(C)cc2)n1N | 18.0 | 6.8% | 29.0% | 13.9 | 8.0% | ? | i
Cn1ccnc1C(O)(c1ccccc1)c1ccccc1 | -4.5 | 6.0% | 16.8% | 13.3 | -0.2% | -1.1% | nt
CC(C)COc1cccc(C(=O)N(C)CC(=O)Nc2cccc3ccccc23)c1 | nt | nt | nt | nt | nt | 14.1µM* | i
COc1ccc(C(=O)CC(=O)C(=O)Nc2cc(Cl)c(OC)cc2OC)cc1 | -0.8 | 27.8% | 1.1% | -3.5 | -10.0% | ? | +
Cc1ccccc1NC(=O)/C(=C\c1cccs1)NC(=O)c1ccco1 | 0.7 | 4.0% | -19.7% | -2.6 | -2.9% | ? | i
O=C(NC1CCCc2ccccc21)N[C@@H](Cc1ccccc1)C(=O)O (stereo partly drawn) | 8.3 | 0.5% | -0.4% | -18.4 | 1.3% | 2.7% | nt
C#CC[N+]1(CC#Cc2ccc(C)cc2)CCCCC1 | -0.9 | ? | 1.65µM* | -4.4 | 5.4% | 20µM* | i
O=C(O)c1ccc(CSc2nnc(-c3ccco3)o2)cc1 | -6.4 | 12.9% | nt | 5.5 | -49.2% | 3.8% | nt
Cc1cc(C)cc(NC(=S)Nc2ccccn2)c1 | 20.6 | ? | 12.1% | + | -11.8% | 3.16µM* | +
CCN(CC)S(=O)(=O)c1ccc(N2CCOCC2)c(NC(=O)c2ccccc2F)c1 | 6.9 | -18.4% | -21.4% | -6.5 | nt | -1.9% | nt
CSc1ncccc1C(=O)Nc1ccc(F)c(F)c1F | 10.3 | 58.7% | 1.5% | -13.6 | nt | -1.3% | nt
C/C(=N\NC(N)=S)C1(C)CCCCC1 | -3.0 | ? | ? | -7.6 | 5.5% | 17.8µM* | +
